Experimental data taken from PubChem BioAssay (NCI).
This is part of a sample that, as a whole, favours compounds with a hit. Of some 79,000 tested, about 15% had one in any assay. The source made the active and inactive calls. Rule as the data show it: active = growth inhibition above about 70%; inactive = the rest.

Assays:
[1] = NCI Yeast Anticancer Drug Screen. Data for the rad50 strain (AID 155);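 also: 0% = growth of vehicle-only cultures of the same strain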; conditions: S. cerevisiae rad50 strain growth inhibition; at 50.0 µM; hits give high values
Summary of the method: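 Vehicle-treated cultures provide the reference for the growth inhibition reported for compound-exposed, repair-deficient yeast.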

[2] = NCI Yeast Anticancer Drug Screen. Data for the mec2-1 strain (AID 157); conditions: S. cerevisiae mec2-1 strain, at 50.0 µM, hits give high values
Summary of the method: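 Using mec2-1 yeast: add compound, measure growth, express inhibition versus vehicle-treated cultures.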

[3] = NCI Yeast Anticancer Drug Screen. Data for the sgs1 mgt1 strain (AID 161);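 also: 0% = growth of cultures given vehicle only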; conditions: S. cerevisiae sgs1 mgt1 strain, at 50.0 µM, hits give high values
Summary of the method: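 Yeast cells carrying a defined DNA-repair defect were exposed to test compounds. Growth inhibition was measured relative to vehicle-treated controls.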

[4] = NCI Yeast Anticancer Drug Screen. Data for the cln2 rad14 strain (AID 165);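 also: 0% = growth equal to vehicle treated cultures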; conditions: S. cerevisiae cln2 rad14 strain, at 50.0 µM, hits give high values
Summary of the method: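 Yeast strain cln2 rad14, bearing defects in cell cycle control and DNA repair, serves as the test system; values reflect growth inhibition compared with vehicle.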

[5] = NCI Yeast Anticancer Drug Screen. Data for the bub3 strain (AID 167); conditions: S. cerevisiae bub3 mutant strain, at 50.0 µM, hits give high values
Summary of the method: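 Mutant yeast screening strain plus compound; vehicle-treated cultures serve as the 0% inhibition reference.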

[6] = NCI Yeast Anticancer Drug Screen. Data for the mlh1 rad18 strain (AID 175); conditions: S. cerevisiae mlh1 rad18 strain growth inhibition; at 50.0 µM; hits give high values
Summary of the method: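 Steps: expose repair-defective yeast to compound; measure growth; express inhibition against vehicle-treated controls.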

Measured: growth inhibition

OC1CCCC2CCCC12 (stereo unspecified)
inactive: [1] 1% | [2] 1.15% | [3] -8.1% | [4] 15.4% | [5] 16.4% | [6] -5.75%

CCCCN(Cc1ccccc1)C(=O)Nc1ccccc1
inactive: [1] 4.5% | [2] 30.1% | [3] 33.1% | [4] -8.1% | [5] 39% | [6] 1.2%

C=C(C)[C@@H]1CC[C@]2(C)CC[C@]3(C)[C@H](CC[C@@H]4[C@@]5(C)CC[C@H](O)C(C)(C)[C@@H]5CC[C@]43C)[C@@H]12
inactive: [1] -2.75% | [2] -4.95% | [3] -11.3% | [4] -10.4% | [5] -6.05% | [6] -11.3%

O=C(CCCSCCCC(=O)NN=C1CCSCC1)NN=C1CCSCC1
inactive: [1] -0.9% | [2] -4.3% | [3] 10.8% | [4] 21.2% | [5] -7.85% | [6] -7.65%

CC(=O)c1cc(-c2ccccn2)c(=O)n2ccccc12
inactive: [1] 26.1% | [2] 15.5% | [3] -19.9% | [4] -0.3% | [5] 5.25% | [6] -4%

C=CCOc1cc2c(cc1C(C)c1ccc(OCC)cc1)OCO2 (stereo unspecified)
inactive: [1] 51.6% | [2] 14.8% | [3] -14.6% | [4] -19.4% | [5] -10.8% | [6] -32.3%

CN(C)CC(CCC(=O)c1ccccc1)C(=O)c1ccccc1 (stereo unspecified)
inactive: [1] 8.05% | [2] 15.8% | [3] 26.2% | [4] -45.8% | [5] 14.2% | [6] 5.5%

O=c1cc(CC(O)(C(F)(F)Cl)C(F)(F)Cl)[nH]n1-c1ccccc1
inactive: [1] -27.9% | [2] 4.05% | [3] -7.75% | [4] 11.4% | [5] -22.1% | [6] -5.65%

CCN(CC)CC(C)(C)C(=O)/C=C/c1ccc(C)cc1
inactive: [1] 39.5% | [2] 12.8% | [3] 57.5% | [4] 3.9% | [5] -13.4% | [6] 19.9%

COc1ccc(OC)c(N=Nc2c(C)nc(N)nc2C)c1
inactive: [1] 11.3% | [2] 4.4% | [3] 7.85% | [4] -32.6% | [5] 19.6% | [6] 10.2%

O=C(O)C1(C(=O)O)CCCCC1.[NH-]CC1(C[NH-])CCCCC1.[Pt+2]
inactive: [1] 21.8% | [2] 9.95% | [3] 27.8% | [4] 21.1% | [5] 5.85% | [6] 14.9%

O=C1CSC2=NC3=C(CSC/C3=C\c3ccccc3)C(c3ccccc3)N12 (stereo unspecified)
inactive: [1] 14.4% | [2] 11.5% | [3] 21.2% | [4] 35.8% | [5] 21% | [6] -25.6%

COC1C(C(=O)O)=CC=CC1OC(C)=O (stereo unspecified)
inactive: [1] 10.6% | [2] -5.45% | [3] -2.55% | [4] -44.1% | [5] 2.8% | [6] 13.6%

O=[N+]([O-])c1ccc(S(=O)(=O)n2cccc2)cc1
inactive: [1] 0.9% | [2] 8.8% | [3] -8.05% | [4] -20.9% | [5] 3.6% | [6] -19.8%

COc1ccc(C)cc1N
inactive: [1] 19.2% | [2] -5.3% | [3] -1.15% | [4] 24.4% | [5] -3.2% | [6] 24.4%

O=C(Nc1cccc(Cl)c1)c1ccc(Cl)cc1
inactive: [1] 2.95% | [2] 24.2% | [3] 7.75% | [4] -12.9% | [5] 26.7% | [6] 4.3%

CCC(=O)C(CC)c1ccc(OC)cc1OC (stereo unspecified)
inactive: [1] -1.75% | [2] -31.4% | [3] -6.15% | [4] 3.85% | [5] 7.3% | [6] 15.6%

CC(=O)Oc1cc2c(cc1C(NC(N)=O)c1ccc3c(c1)OCO3)OCO2 (stereo unspecified)
inactive: [1] 1.95% | [2] 2.7% | [3] 1.55% | [4] -11.2% | [5] 16.4% | [6] 12.4%

CCC([NH-])(CC)C[NH-].[Cl][Pt+2][Cl]
inactive: [1] 2.3% | [2] 13.4% | [3] -31.4% | [4] -1.45% | [5] -14.1% | [6] -44.6%

CN(C)CCNC(=O)Cn1cnc2cccc([N+](=O)[O-])c2c1=O
inactive: [1] 34.5% | [2] 17% | [3] 4.85% | [4] 20.6% | [5] 20.9% | [6] -34.6%

c1ccc(-c2cc(-c3cc(-c4ccccc4)n(-c4ccccc4)n3)nn2-c2ccccc2)cc1
inactive: [1] -2.9% | [2] -13.2% | [3] -19.3% | [4] -2.55% | [5] -14% | [6] -38.3%

N#CCCN1CCCC1=O
inactive: [1] -11.8% | [2] -7.55% | [3] -12.5% | [4] -22.4% | [5] 6% | [6] 6.15%

COc1cc(C=O)c([N+](=O)[O-])cc1OC
inactive: [1] 14.2% | [2] -20.7% | [3] 18.2% | [4] 20.9% | [5] -8.5% | [6] -8.85%

CCCCCCOCC(=O)O
inactive: [1] -6.75% | [2] -11.2% | [3] -7.25% | [4] -19.8% | [5] -10.4% | [6] -13.7%

C=C[C@]1(C)CC(=O)C(C(C)C=O)[C@]12C(=O)Oc1cccc(C)c1C2=O (stereo partly specified)
inactive: [1] 63.9% | [4] 58.1%
active: [2] 85.5% | [3] 79% | [5] 71.8% | [6] 86.7%

O=C(O)c1ncn2c(=O)n(CCCl)nnc12
inactive: [1] -18.9% | [2] -16.4% | [3] -15.8% | [4] -27.8% | [5] -0.55% | [6] 9.2%

CCOC(=O)CC1(C)SCCN1C(N)=O (stereo unspecified)
inactive: [1] 2.25% | [2] 4.35% | [3] -5.85% | [4] -26.3% | [5] 4% | [6] -10.2%

Nc1ccc(S(=O)(=O)O)c(N)c1
inactive: [1] 10.2% | [2] 9.05% | [3] -3.5% | [4] -0.3% | [5] 13.1% | [6] 3.95%

CC(=O)OCSc1ncnc2c1ncn2CN1CCOCC1
inactive: [1] 7.15% | [2] 2.25% | [3] -19.9% | [4] 1.8% | [5] -4.85% | [6] 7.85%

CCC1CN2CCc3cc(OC)c(OC)cc3C2CC1(O)C#N (stereo unspecified)
inactive: [1] 9.9% | [2] 18.9% | [3] -5.9% | [4] 0.6% | [5] 12.8% | [6] 39%

COc1ccc(C2(c3ccc(OC)cc3)c3ccccc3Cc3c(OC)cccc32)cc1
inactive: [1] -1.55% | [2] 16.7% | [3] -5.65% | [4] 2.8% | [5] -11.2% | [6] 6.4%

C/C(=C\C(=O)c1cccc([N+](=O)[O-])c1)c1cccc([N+](=O)[O-])c1
inactive: [1] 1.35% | [2] 15.3% | [3] 0.7% | [4] -21.6% | [5] 2.6% | [6] 29.6%

CCC(C(=O)O)C1=CCCCC1 (stereo unspecified)
inactive: [1] 15.7% | [2] -13.6% | [3] 16.2% | [4] 16.1% | [5] -14.2% | [6] 4.45%

CCOC(=O)C(=CNC(=S)Nc1ccc(OCC)cc1)C(=O)OCC
inactive: [1] -9.75% | [2] -24.5% | [3] -7.85% | [4] -16.3% | [5] 11.5% | [6] 6.05%

Cn1c(=O)c2c(nc(/N=C/c3ccncc3)n2C)n(C)c1=O
inactive: [1] -3.35% | [2] -5.95% | [3] -5.9% | [4] -75.7% | [5] -16.8% | [6] -2.85%

C=CC(=O)OCCCS(=O)(=O)[O-].C=CC(=O)OCCCS(=O)(=O)[O-].NC1CCCCC1N.[Pt+4]
inactive: [1] 3.05% | [2] -7.75% | [3] -4.25% | [4] 37.5% | [5] 14.1% | [6] 9.75%

Cc1cc(OC(C)C)cc(C)c1C(=O)OCC(C)N1CCCC1 (stereo unspecified)
inactive: [1] 11.8% | [2] -8.2% | [3] 19.9% | [4] 5.35% | [5] -4.9% | [6] 11.2%

CC1COC(c2ccc(Cl)cc2)O1 (stereo unspecified)
inactive: [1] 12.2% | [2] 18.1% | [3] 22% | [4] 20.4% | [5] -1.25% | [6] 12.7%

CCCCCCCCCCCC(=O)O (tested in a mixture with another compound)
inactive: [1] -15.7% | [2] 7.5% | [3] -41.6% | [4] -39.9% | [5] -32.6% | [6] -13.5%

Cc1cc2ccccc2n1S(=O)(=O)c1ccccc1
inactive: [1] 54% | [2] 45.4% | [3] 18.4% | [4] 35% | [5] 61% | [6] 66.3%

CC(=O)Oc1ccc(OC(C)=O)c([N+](=O)[O-])c1
inactive: [1] 24.1% | [2] 17.2% | [3] -1.65% | [4] -9.75% | [5] 1% | [6] 29.2%
